Source: PubChem
Sampled rows, rich in hits. Any-hit rate of the full collection: about 6%.
D3 ag: agonists of human D3 dopamine receptor | D3R DiscoveRx beta-arrestin cells, luminescence, 90 min | AID 652048 | max activation, % | 0.58% of 410,000 active; in the data active means max activation above about 30%; further: 0% is about no effect
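Agonist-mode cell screen: cells plated at 1500/well and incubated overnight at 37 °C, then exposed to library compounds for 90 min at 37 °C. Detection reagent was added for 30–60 min at room temperature, and luminescence was read.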
D3 antag: D3 dopamine receptor (human) antagonism; D3R cells, DiscoveRx beta-arrestin luminescence, antagonist mode; stronger effect = lower value; 2.5% of 360,000 active; max response, negative = inhibition, %; AID 652054; in the data active means max response below about -50%; inconclusive means no clear call, values can overlap the other calls; further: on the % scale 0 is the no-effect control and ±100 the full control effect
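Cells expressing the human receptor were seeded at 1500 cells/well, incubated overnight at 37 degrees C in 5% CO2, then exposed to library compounds with dopamine controls for 90 minutes at 37 degrees C before luminescent detection.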
D1 potentiator: enhances dopamine response at the human D1 receptor. 0.036% of 360,000 active. potentiation, % at 10 µM. HEK293 TREx D1 cells, calcium flux, dopamine EC20 potentiation. AID 504651; in the data active means potentiation above about 30%; further: 0% is about no effect
Target sequence (P21728 whole entry, looked up): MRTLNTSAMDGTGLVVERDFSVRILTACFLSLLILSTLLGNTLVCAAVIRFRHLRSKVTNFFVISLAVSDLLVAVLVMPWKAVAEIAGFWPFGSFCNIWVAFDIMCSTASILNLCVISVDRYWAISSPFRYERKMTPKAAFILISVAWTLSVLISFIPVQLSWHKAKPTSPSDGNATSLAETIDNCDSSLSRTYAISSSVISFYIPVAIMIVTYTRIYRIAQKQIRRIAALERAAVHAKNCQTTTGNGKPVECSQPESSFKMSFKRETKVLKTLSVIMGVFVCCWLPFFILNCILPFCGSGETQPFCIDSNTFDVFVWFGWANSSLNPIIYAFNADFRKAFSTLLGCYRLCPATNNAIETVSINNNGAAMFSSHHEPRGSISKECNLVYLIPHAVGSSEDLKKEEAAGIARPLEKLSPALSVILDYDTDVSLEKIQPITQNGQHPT
D1 ag: agonists of human D1 dopamine receptor. P21728. HEK293 T-REx D1 cells, calcium flux, agonist mode. activation, % at 2 µM. 1% of 360,000 active. AID 504660; in the data active means activation above about 30%; further: 0% is about no effect
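Tetracycline-induced HEK293 TREx D1 cells, force-coupled to calcium signalling, were dye-loaded with a no-wash calcium kit. Compound was pin-added after a 10 s baseline. Fluorescence was read kinetically at 1 cycle/s for 180 s, with calcium rises flagged as agonism.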
D1 antagonist: blocks dopamine activation of the human D1 receptor; P21728; HEK293 TREx D1 cells, calcium flux, dopamine EC80; stronger effect = lower value; activity change, negative = inhibition, % at 10 µM; 3.2% of 360,000 active; AID 504652; in the data active means activity change below about -30%; further: on the % scale 0 is the no-effect control and ±100 the full control effect
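HEK293 T-REx cells expressing inducible, force-coupled D1 receptor; no-wash Ca dye, 30–90 min RT. Cmpd → 180 s read at 1 Hz → EC80 DA → 180 s read.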
Starred values were filed as active, the others as inactive; ? = inconclusive; · = not tested or not shown; ! = not active in a repeat.

SMILES	D3 ag	D3 antag	D1 potentiator	D1 ag	D1 antagonist
CCN(CC)S(=O)(=O)c1ccc(NC(=O)[C@H](CSCc2ccccc2)N2Cc3ccccc3C2=O)cc1	2	·	-5	8	-15
N#Cc1ccc(C(=O)NCc2ccc3c(c2)CCN3C(=O)c2ccc(F)cc2)cc1	6	·	-4	14	-33*
COc1ccc(-c2nnc(SCC(=O)Nc3ccc(C(C)=O)cc3)nc2-c2ccc(OC)cc2)cc1	-11	·	-9	3	-70*
COc1ccc(CN2C(=O)C(C)Nc3ncnc(N4CCN(c5ccccc5)CC4)c32)cc1 (centres undefined)	-45	-70*	·	·	·
COc1ccccc1CNC(=O)Cc1csc2nc(-c3ccc(Cl)cc3)cn12	1	·	2	3	4
CCOCCc1nn2c(=O)cc(COC(=O)c3ccccc3NC(=O)C3CCCCC3)nc2s1	0	·	0	-2	11
CC(C)NC(=O)NC(=O)COC(=O)c1c2c(nc3ccccc13)CCC2	36*	83	-7	1	-1
COc1cc(CNc2ncc(-c3ccc(Br)cc3)n2C)cc(OC)c1OC	-26	?	-6	3	-26
CCCCN1C(=O)C(=O)c2cc(Cl)ccc21	-11	-120*	·	·	·
O=C(NCc1ccc(F)cc1)c1cc(C2CCCCN2S(=O)(=O)c2ccccc2)on1 (centres undefined)	8	11	·	·	·
O=C(c1ccco1)N(Cc1ccc([N+](=O)[O-])cc1)c1ccc(Br)cc1	1	1	-2	-1	0
CCOc1ccc2nc(SCC(=O)Nc3nonc3C)[nH]c2c1	-8	-6	-4	1	-35*
COc1ccc(C2C(C(=O)c3ccccc3)N3c4ccccc4C=CC3C2[N+](=O)[O-])cc1 (centres undefined)	6	-5	-3	41*	-6
C#CCn1c(/C=C/c2ccc(Cl)cc2)nc2ccccc21	4	·	-3	6	-36*
CCCc1cc(=O)[nH]c(SCC(=O)c2cc(C)n(-c3cc(C)on3)c2C)n1	30	17	-6	12	-4
COc1ccc(OC)c(CNC(=O)CCCn2nc(C)c3c(C)n(-c4ccc(C)cc4)nc3c2=O)c1	-6	·	-2	1	-2
CC(C)c1nccn1CCC(=O)O	-3	22	-28	3	-44*
N#C/C(=C\c1ccccc1)C(=O)Nc1sc2c(c1C(N)=O)CCC2	15	·	2	0	-14
CCCN1C(=O)C(Cc2nc3ccccc3c(=O)n2CC)c2cc(Br)ccc21 (centres undefined)	-10	·	-1	0	9
Cc1ccc(/C=C2\Oc3c(ccc(O)c3CN3CCN(C)CC3)C2=O)cc1	-5	-11	4	40*	3
O=C1C(Cl)=C(Nc2ccc(F)cc2)C(=O)N1CCc1ccccc1	-7	-24	-3	2	-35*
COc1ccc(C(=O)NC(=S)NNC(=O)c2ccccc2C)cc1	4	9	·	·	·
COc1ccc(NC(=O)CSc2n[nH]c(-c3ccccn3)n2)cc1	-2	-4	-3	0	-65*
Cc1sc2ccccc2[n+]1CCC(C)S(=O)(=O)[O-] (centres undefined)	-17	-67*	1	2	-3
COc1ccc(-n2nc3cc(C)c(NC(=O)c4ccc(-c5ccc(Br)cc5)o4)cc3n2)cc1	7	·	0	-1	9
SMILES	D3 ag	D3 antag	D1 potentiator	D1 ag	D1 antagonist
Cc1cc(C)c2c(n1)nn1c(C)c(CCC(=O)Nc3cccc(C)c3C)c(C)nc21	-2	·	-1	-1	11
O=C(CCCSc1nnnn1-c1cccc2ccccc12)c1ccc(F)cc1	7	12	-6	62*	-47*
O=C(O)c1cn(-c2ccc(F)cc2)c2cc(Cl)c(F)cc2c1=O	5	-7	4	2	-4
COc1ccc2cc(CN(CC3CCCO3)C(=O)Nc3ccccc3OC)c(=O)[nH]c2c1 (centres undefined)	-7	?	-7	1	-21
Cc1cccc(NC(=O)c2ccc3c(=O)n4c(nc3c2)CCCCC4)n1	9	1	-8	3	-37*
S=C(NCCCN1CCOCC1)N(Cc1ccccc1)Cc1ccccc1	-2	-93*	0	5	-12
S=C(N/N=C/c1ccccc1Cl)Nc1ccccc1	-34	-64*	-4	0	16
O=C(O)c1ccc(C2CCCCC2)cn1	-9	-95*	2	2	-17
C[C@H](O)[C@@H]1CN2CCc3c([nH]c4ccccc34)[C@@H]2C[C@@H]1N(C)C(=O)Nc1cccc2ccccc12	-14	-58*	·	·	·
CCOc1cccc2sc(N(CCCN(C)C)C(=O)c3ccc(C(=O)c4ccccc4)cc3)nc12	-16	-28	-2	43*	-33*
CCOC(=O)c1c(C)n(C)c2ccc(OCC(O)CN3CCC(C)CC3)cc12 (centres undefined)	-21	-102*	·	2	-5
O=C(O)c1ccc(/C=N\Nc2ccc(S(=O)(=O)N3CCOCC3)cc2[N+](=O)[O-])cc1	3	-2	1	2	7
COc1cc(NC(=O)CSc2nc3ncccc3o2)cc(OC)c1	0	·	-5	0	-9
COC(=O)c1sccc1NC(=O)C1CC1	8	7	-2	0	-76*
CC(C)c1ccccc1NC(=O)CNCCOc1ccccc1F	44*	?	-2	0	-11
CN(Cc1ccc(F)cc1)S(=O)(=O)c1nnc(NC(=O)c2ccccc2Br)s1	1	5	-7	11	-45*!
CCN1CCN(c2nc(-c3ccccn3)nc3ccccc23)CC1	-20	?	-8	2	-4
Cc1ccc(Nc2nc(N)nc(CN3CCN(C)CC3)n2)cc1C	·	·	-4	3	11
CC(=O)NCc1cc(Cl)c2cccnc2c1O	·	·	-6	1	0
Cc1ccccc1CC(=O)NCCN1CCCCC1	-8	-10	0	3	2
COc1ccc(C(=O)NC(=S)NNC(=O)c2ccccc2O)cc1	38*	17	-8	24	-7
Cc1c(NS(=O)(=O)c2cccs2)cccc1-c1nc2cccnc2s1	5	-4	-2	3	4
Cc1cn(C)c(CC(=O)NCc2cccc(Cl)c2)c1C(=O)O	1	·	-1	0	17
CCOc1ccc(S(=O)(=O)Nc2nc3ccccc3nc2-n2ccc(=NC(=O)c3cccs3)cc2)cc1	4	20	-8	72*	-33*
O=C1c2ccccc2C(=O)C1c1ccc(Br)cc1	88*!	-4	-6	0	-3
Cc1c(Cl)cccc1NC(=O)CN1C(=O)COc2ccc(S(=O)(=O)N3CCCCCC3)cc21	6	·	-4	3	24
